HCV inh: HCV inhibition; Huh7.5.1 HCVcc-Cre infection, luciferase reporter, 44 h; Potency, µM (doses to about 41.8 µM), for inactives: at the highest dose activity change, negative = inhibition, usual class: inhibitors; 3.4% of 340,000 active; AID 651820; further: potency means the concentration at half of the fitted maximal effect
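Infectious HCV cell culture screen: compound-treated cells (1,000/well, pre-plated 4 h) are infected with HCVcc-Cre at roughly 0.5 moi and grown 44 h. Infection is quantified by luciferase signal after 15 min substrate incubation at room temperature.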
Pf growth 96h: P. falciparum growth inhibition at 96 hours. P. falciparum luciferase reporter growth, 96 h. 6.9% of 320,000 active. Potency, µM (titrated, usually from 28.7 µM), for the others: at the highest dose activity change, negative = inhibition, most hits filed as inhibitors; further: potency means the concentration at half of the fitted maximal effect
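Two-generation exposure (96 h) targets delayed-death phenotype. Reporter parasites carrying integrated firefly luciferase, in red cells at 2% hematocrit and 0.05% parasitemia final, kept at 37 C, 5% CO2; luminescence loss indicates inhibition.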
HCMV antiviral: human cytomegalovirus inhibition | HFF cells, HCMV-luciferase reporter, 72 h; stronger effect = lower value | activity change, negative = inhibition, % at 57.5 µM | 4.5% of 410,000 active | AID 1259415; in the data active means activity change below about -60%; inconclusive means no clear call, values can overlap the other calls; inactive means above about -39%
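Cell-based, HFFs, 1000 cells/well, 16 h 37C; cpds in DMSO + HCMV-luc, MOI 1 PFU/cell; 72 h 37C; OneGlo luminescence after 5 min RT; norm. to buffer vs Salinomycin 10uM.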
Lassa entry inh: inhibitors of Lassa virus binding or cell entry | Lassa virus pseudotype entry inhibition, cell reporter | Potency, µM (top dose mostly 37.9 µM), inactives show at the top dose activity change, negative = inhibition, actives largely listed as inhibitors | 1.2% of 300,000 active | AID 540256; calls by dose curve; tested in HEK293 cells; further: potency means the concentration at half of the fitted maximal effect; nearly all actives have a fitted effect of over 50% in size
MARV entry inh: inhibitors of Marburg virus binding or cell entry; Marburg virus pseudotyped entry inhibition, cell reporter; Potency, µM (series often up to 37.8 µM), for inactives: at the top dose activity change, negative = inhibition, usual class: inhibitors; 1.8% of 300,000 active; AID 540276; calls by dose curve; tested in HEK293 cells; further: potency means the concentration at half of the fitted maximal effect
Pf growth 48h: inhibits P. falciparum growth in the first generation, 48 h; Potency, µM (titrated, usually from 28.7 µM), for inactives: at the highest dose activity change, negative = inhibition, actives largely listed as inhibitors; P. falciparum luciferase growth in erythrocytes, 48 h; 5.9% of 310,000 active; further: potency means the concentration at half of the fitted maximal effect
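Firefly luciferase activity from engineered P. falciparum reports growth; inhibitors lower the luminescent signal. Cultures contained 2% hematocrit erythrocytes at 0.1% final parasitemia.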
* = called active by the depositor; ? = inconclusive; nt = not tested or not shown; + = active, no number; [ ] = remark or other dose. This is a sample that favours compounds with a hit; in the whole collection about 14% have one here. Unless noted, the call rests on the fitted dose curve; in most records, active means well fitted inhibition curve with a large enough effect; inconclusive means small, poorly fitted or top-dose-only effect, or another doubt; inactive means no such curve, though single readings can be large or run the other way. On the % scale 0 is the no-effect control and ±100 the full control effect.

SMILES | HCV inh | Pf growth 96h | HCMV antiviral | Lassa entry inh | MARV entry inh | Pf growth 48h
CNCCC(Oc1ccccc1OC)c1ccccc1 (configuration not stated) | ? | -10.8% | -15.8 | ? | 18.3µM* | -17.0%
COc1ccc(C([O-])=Nc2ccc[n+](-c3nc4ccccc4nc3NS(=O)(=O)c3ccccc3)c2)cc1 | nt | 13.1µM* | -12.8 | nt | nt | 2.62µM*
COc1ccc(CN2CC(=O)N(c3cccc(Cl)c3)C2=S)cc1OC | -11.8% | 0.0% | ? | -25.6%[46.1 µM] | ? | 10.4µM*
COc1ccccc1-c1nc2n(n1)C(c1ccccc1Cl)C(C(=O)Nc1cccnc1)=C(C)N2 (configuration not stated) | nt | nt | 10.8 | -12.2%[46.1 µM] | -20.2%[46.1 µM] | nt
O=C(NCCSc1c(-c2ccc(Br)cc2)[nH]c2ccccc12)c1ccc(S(=O)(=O)N2CCOCC2)cc1 | nt | nt | -25.2 | -22.7%[46.1 µM] | ? | nt
CCOC(=O)c1c(NC(=O)c2ccco2)sc2c1CCCC2 | ? | nt | -0.8 | 16.2% | -2.0% | 9.3%
COc1cc2nc(Nc3ccc(C)c(Cl)c3)nc(N)c2cc1OC | ? | 41.3% | -35.6 | ? | ? | 0.586µM*
CCCc1cc(=O)oc2cc(OCC(=O)NCCCn3ccnc3)c(Cl)cc12 | -21.9% | -4.9% | -63.0* | nt | nt | -10.5%
COc1cccc(N2C(=O)CN(Cc3cc(OC)c(OC)c(OC)c3)C2=S)c1 | -7.2% | -8.6% | -25.1 | ? | -23.3%[46.1 µM] | 0.329µM*
COc1cccc(C(=O)N=c2sc3cc(S(C)(=O)=O)ccc3n2C)c1 | -0.5% | 13.1µM* | 16.2 | 13.6% | -0.3%[46.1 µM] | 98.7%
CC[N+](C)(CC)CCCCOc1ccc2c(c1)C(=O)c1cc(OCCCC[N+](C)(CC)CC)ccc1-2 | ? | ? | -6.4 | nt | nt | ?
N#CSCC(=O)N1c2ccccc2CCc2ccccc21 | ? | 39.2% | -102.1* | ? | ? | ?
O=C(Nc1cccc(OC(F)(F)F)c1)C1Cc2c(-c3ccc4c(c3)OCO4)ccnc2O1 (configuration not stated) | nt | nt | 7.5 | nt | nt | nt
CCOC(=O)CC(NC(=O)c1cc2cc(Cl)ccc2oc1=O)c1ccc(C)cc1 (configuration not stated) | nt | nt | -8.3 | -0.8%[46.1 µM] | -14.4%[46.1 µM] | nt
O=C(Nc1ccncc1)c1cc(S(=O)(=O)N2CCN(c3ccccc3)CC2)ccc1Cl | ? | ? | -30.8 | 0.5% | ? | 11.7µM*
CCOCCn1c(=NC(=O)c2ccc(S(=O)(=O)N3CCOCC3)cc2)sc2cc(S(N)(=O)=O)ccc21 | 22.4µM* | 6.57µM* | -62.6* | 17.4%[46.1 µM] | -0.1%[46.1 µM] | 14.7µM*
CC(Oc1ccc(F)cc1)C(=O)Nc1nc(-c2ccccn2)cs1 (configuration not stated) | 8.91µM* | 2.33µM* | -90.3* | ? | ? | 2.62µM*
COc1cc(/C=C2\SC(=O)N(c3ccc(O)cc3)C2=O)cc(OC)c1OC | -23.0% | -2.1% | -35.4 | 3.9% | 11.5%[46.1 µM] | -4.5%
CC(C)c1ccc(CCNC(=O)CSC(=S)N2CCCC2)cc1 | 10.6% | -5.2% | 7.7 | -14.1% | -5.3% | 14.7%
CCOC(=O)c1ccc(Nc2nc(N)c3cc(OC)c(OC)cc3n2)cc1 | ? | -4.2% | -25.1 | 18.5%[46.1 µM] | ? | 1.04µM*
COc1ccc(NC(=O)c2cc(-c3ccccc3Cl)on2)cc1 | ? | ? | 18.7 | nt | nt | ?
COC(=O)Cn1c(=NC(=O)c2ccc(S(=O)(=O)N3CCc4ccccc4C3)cc2)sc2cc(OC)ccc21 | -4.8% | ? | -19.3 | -8.9% | 2.2% | ?
CN1CCN(c2ccccc2NC(=O)c2ccc([N+](=O)[O-])o2)CC1 | ? | 40.0% | nt | -19.9% | ? | ?
CCCCn1c(NCc2ccccc2O)nc2ccccc21 | ? | 53.8% | 24.4 | nt | nt | ?
C=CCn1c(COc2ccccc2F)nnc1SCC(=O)NC(=O)NCc1ccco1 | 14.2% | 4.7% | 26.7 | 6.3% | 21.0% | nt
SMILES | HCV inh | Pf growth 96h | HCMV antiviral | Lassa entry inh | MARV entry inh | Pf growth 48h
COc1cc(NC(=O)CN2C(=O)CN(C)C(=O)c3ccccc32)cc(OC)c1OC | nt | nt | 10.0 | 4.0%[46.1 µM] | nt | nt
CCCNCC1C(Oc2ccc(Cl)cc2)C(=O)N1c1ccccc1C (configuration not stated) | -21.2% | 7.3% | -27.1 | ? | ? | 10.4µM*
Cc1ccc(S(=O)(=O)N2CCN(c3ccccc3)CC2)cc1C(N)=O | 4.6% | 13.1µM* | 1.1 | -3.2%[46.1 µM] | -23.9% | -18.7%[5.75 µM]
COc1cc(OC)cc(C(=O)N=c2sc3ccccc3n2C)c1 | -21.8% | 142.7% | 112.2 | nt | nt | 350.7%
CCOC(=O)C1(CCOc2ccccc2)CCN(Cc2cccc(F)c2)CC1 | ? | ? | -91.4* | nt | nt | 0.0%
COc1ccc(CNC(=O)c2ccc(-c3nc(CSc4ccccc4)c(C)o3)cc2)cc1 | nt | nt | -13.1 | 6.4%[46.1 µM] | nt | nt
O=C1c2ccccc2NC2(c3ccccc3)c3ccccc3-n3nncc3CN12 (configuration not stated) | nt | nt | 8.7 | nt | nt | nt
CCOC(=O)CNC(=O)CSc1ncnc2c1nnn2-c1ccc(F)cc1 | 4.0% | ? | -67.5* | 9.4% | 0.2% | -8.4%
COC(=O)[C@H](Cc1ccccc1)N1C[C@@H](N2CCC[C@@H]2C)C[S+]1(=O)[O-] | nt | nt | nt | -7.5%[46.1 µM] | nt | nt
Cc1cc(C)n(-c2nc(NC(C)(C)C)nc(NC(C)(C)C)n2)n1 | ? | 15.8% | ? | 10.0% | ? | ?
CCOc1cc(C2c3c(n[nH]c3C)C(=O)N2c2ccc(C)cc2)ccc1O (configuration not stated) | ? | ? | -80.9* | -26.9% | 12.1% | 12.3%
COc1cccc(C(=O)NCC2CCN(C(=O)C(=O)c3cc4ccccc4o3)CC2)c1 | nt | nt | 40.7 | nt | nt | nt
Cc1ccc(S(=O)(=O)Nc2cc(=O)[nH]c(SCc3ccccc3Cl)n2)cc1 | ? | 0.0% | -66.4* | ? | ? | -4.6%
CCn1c(/N=C/c2ccccc2NS(=O)(=O)c2ccc(C)cc2)nc2ccccc21 | 30.6% | ? | nt | 11.2µM* | ? | 5.4%
Cc1cc(C)c2nc(N(CCCN(C)C)C(=O)c3ccc4c(c3)CCCC4)sc2c1 | 7.08µM* | ? | ? | 11.2µM* | ? | 7.38µM*
OC(c1ccc(F)cc1)C(c1ccccc1)N1CCOCC1 (configuration not stated) | -1.2% | 1.85µM* | -21.4 | 17.0% | 9.5% | 3.8%
CCOC(=O)C1(CCc2ccccc2)CCN(Cc2ccc(NC(C)=O)cc2)CC1 | 1.3% | 4.15µM* | 57.1 | nt | nt | ?
c1ccc(CNCCc2c[nH]c3ccccc23)cc1 | -10.2% | -0.9% | 6.4 | nt | nt | -6.5%
O=C(Nc1cc(-c2nc3cc(Cl)ccc3o2)ccc1Cl)c1cc2ccccc2o1 | nt | nt | -5.6 | 10.4%[46.1 µM] | -2.6%[46.1 µM] | nt
CCCCC[C@H](O)/C=C/C1C(=O)C=C[C@H]1C/C=C\CCCC(=O)OC (some centres not stated) | ? | nt | -109.8* | nt | nt | nt
